# This is a sample that favours compounds with a hit; in the whole collection about 7.2% have one here.
# Sm TGR inh: inhibitors of Schistosoma mansoni thioredoxin glutathione reductase; Q962Y6; Potency, µM (top dose mostly 114 µM), for the others: top-dose activity change, negative = inhibition, hits mostly inhibitors; AID 485364; actives 3% (n = 360,000); purified TGR, DTNB reduction, TNB absorbance 405 nm; further: nearly all actives have a fitted effect of over 60% in size
#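 TGR 20 nM + NADPH 100 uM (dispensed conc.), cpd preinc 15 min RT; start with NADPH (500 uM addition) then DTNB (15 mM addition). Kinetic TNB absorbance, 405 nm filter. Four-parameter Hill fit across titration.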
# HCV inhibitor: blocks hepatitis C virus | Huh7.5.1 HCVcc-Cre infection, luciferase reporter, 44 h | Potency, µM (doses to about 41.8 µM), inactives show top-dose activity change, negative = inhibition, actives largely listed as inhibitors | actives 3.4% (n = 340,000) | AID 651820
#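 Infectious HCVcc-Cre (~0.5 moi) was added to cells just after compound, with cells seeded 4 h earlier at 1,000 per well. Luciferase activity after 44 h culture reported infection; substrate was incubated 15 min at room temperature before reading.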
# FMDV inh: blocks foot and mouth disease virus; FMDV antiviral cell-based qHTS; Potency, µM (top dose mostly 57.9 µM), for the others: at the highest dose activity change, negative = inhibition, usual class: inhibitors; actives 1.2% (n = 410,000); calls by dose curve; tested in HEK293T cells; further: read-out not given here; nearly all actives have a fitted effect of over 45% in size
# Marburg entry inh: inhibitors of Marburg virus binding or cell entry. actives 1.8% (n = 300,000). AID 540276. Potency, µM (doses to about 37.8 µM), without a hit: at the top dose activity change, negative = inhibition, hits mostly inhibitors. Marburg virus pseudotyped entry inhibition, cell reporter; calls by dose curve; tested in HEK293 cells
# Lassa entry inh: Lassa virus entry inhibition; actives 1.2% (n = 300,000); Lassa virus pseudotype entry inhibition, cell reporter; Potency, µM (doses to about 37.9 µM), for inactives: at the highest dose activity change, negative = inhibition, actives largely listed as inhibitors; AID 540256; calls by dose curve; tested in HEK293 cells; further: nearly all actives have a fitted effect of over 50% in size
# RE007 growth inh: less growth of the S. pombe RE007 Vpr strain. AID 651644. actives 0.21% (n = 360,000). S. pombe RE007 Vpr strain, BacTiter-Glo ATP luminescence, 24 h. Potency, µM (doses to about 92.2 µM), for the others: at the highest dose activity change, negative = less growth, most hits filed as inhibitors; active means well fitted falling curve with a large enough effect; inconclusive means small, poorly fitted or top-dose-only effect; inactive means no such curve, though single readings can be large or run the other way; further: nearly all actives have a fitted effect of over 50% in size
#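 Fission yeast RE007 carrying one integrated HIV-1 vpr copy, seeded at OD 0.01 in PMG+AL medium with 23 nL pinned compound. Grown 24 h at 30 degrees; viability read by BacTiter-Glo luminescence after 5 min.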
# Numbers without * were called inactive; ? = inconclusive; nt = not tested or not shown; [ ] = dose if it differs, or a comment. Unless noted, the call rests on the fitted dose curve; in most records, active means well fitted curve in the direction sought with a large enough effect; inconclusive means small, poorly fitted or top-dose-only effect, or another doubt; inactive means no such curve, though single readings can be large; an effect the other way counts as inactive or inconclusive. On the % scale 0 is the no-effect control and ±100 the full control effect; potency means the concentration at half of the fitted maximal effect.
SMILES,Sm TGR inh,HCV inhibitor,FMDV inh,Marburg entry inh,Lassa entry inh,RE007 growth inh
O=C(COc1ccccc1[N+](=O)[O-])Nc1ccc(N2CCN(C(=O)c3cccs3)CC2)cc1,1%,6.3µM*,13µM*,?,?,12%
O=C(Cn1cnc2c(cnn2-c2ccccc2)c1=O)N1CCCc2ccccc21,4%,?,?,7.3µM*,?,?
COCC(C)n1c(C)cc(C(=O)COc2ccc(S(=O)(=O)N3CCOCC3)cc2Cl)c1C (configuration not stated),0%,14µM*,?,?,?,-1%
CCCCc1c(O)nc(SCC(=O)N2CCOCC2)n(-c2ccc(C)cc2)c1=O,nt,nt,-5%,nt,nt,13%
Cc1nn2cc(-c3ccc(OC(C)C)cc3)nc2s1,3%,nt,-50%,?,?,nt
CC1CCN(C(=O)C2CCCN(S(=O)(=O)c3cccc4nsnc34)C2)CC1 (configuration not stated),-35%,-7%,-10%,13%[46.1 µM],14%[46.1 µM],16%
O=C(NCCc1ccccc1)C1CCN(c2nc3ccccc3o2)CC1,-24%,-17%,-24%,1%,18%,-11%
COc1ccc(C(=O)NCCN2Cc3ccccc3OC(c3ccsc3)C2)c(OC)n1 (configuration not stated),nt,nt,-10%,nt,nt,nt
C=C(CCN1C=C(C(=O)OCC)C(c2ccccc2)NC1=O)c1ccccc1 (configuration not stated),nt,nt,nt,10%[14.2 µM],nt,nt
Cc1cc(NC(=O)c2c(F)cccc2F)n(-c2nc3ccccc3[nH]2)n1,9%,35µM*,?,?,?,-4%
CC(=O)Nc1cccc(C#Cc2cncnc2Nc2ccc(OCc3cccc(F)c3)c(Cl)c2)c1,nt,nt,nt,nt,16µM*,nt
COc1cccc(CN(C(=O)c2oc3ccc(Br)cc3c2C)C2CCS(=O)(=O)C2)c1 (configuration not stated),2%,nt,?,?,?,nt
Cc1csc(=O)n1CCC(=O)OCC(=O)NNC(=O)c1ccc(Cl)cc1,35µM*,1%,-12%,20%,16%,0%
COc1cccc(-c2cccc(NC(=O)C3CCN(Cc4cccc(C)n4)CC3)c2)c1,?,-14%,-10%,-4%,4%,-29%
Cc1cccc(-c2nc(CSCC(=O)N3CCN(c4ccccn4)CC3)c(C)o2)c1,-33%,11µM*,16µM*,?,?,-13%
CCOC(=O)c1c(S(=O)(=O)N2CCCC(C(=O)N(C)Cc3ccccc3)C2)c(C)n(C)c1C (configuration not stated),8%,nt,29%,nt,-9%[46.1 µM],nt
Cc1cc(Oc2ccc(C(C)(C)C)cc2)nc(N2CCOCC2)n1,13%,19%,?,-23%,5µM*,-16%
O=C1C2C3C=CC(CO)(O3)C2C(=O)N1c1ccccc1-c1ccccc1 (configuration not stated),0.32µM*,-27%,nt,2%,-19%,13µM*
Cc1nnc(NC(=O)c2ccc(N3CCCC3=O)cc2)s1,-11%,?,84%,28%,6%,18%
COCCNC(=O)Nc1ccc2nc(-c3cccs3)c(-c3cccs3)nc2c1,-17%,?,-28%,-12%,-23%,1%
Cc1sc2ncn(CC(=O)N3CCN(c4ccc(Cl)cc4)CC3)c(=O)c2c1S(=O)(=O)N1CCN(c2ncccn2)CC1,-1%,nt,?,6%[46.1 µM],-10%[46.1 µM],nt
O=C(CCN1CCOCC1)c1ccc(Br)cc1,0%,1%,-14%,3%,?,32µM*
COc1ccccc1NC(=S)N1CCN(C/C=C/c2ccccc2)CC1,3%,5%,?,1%,3%,-3%
COCc1c(C(=O)OCC(=O)c2c(N)n(CC(C)C)c(=O)n(C)c2=O)oc2ccccc12,6%,?,32µM*,-28%,-27%,-1%
C#CCNC(=O)C1=C[C@H](c2ccc(Br)cc2)C[C@H](OCCCCO)O1,16µM*,1%,-20%,nt,nt,-4%
SMILES,Sm TGR inh,HCV inhibitor,FMDV inh,Marburg entry inh,Lassa entry inh,RE007 growth inh
CC1=C(C(=O)Nc2cccnc2)C(c2ccc(Cl)cc2)n2nc(SCc3ccccc3)nc2N1 (configuration not stated),-2%,nt,-11%,7%[46.1 µM],25%[46.1 µM],nt
CCOC(=O)c1c(-c2ccccc2)nc2c(C)cccn12,5%,-17%,-11%,20%,1%,14µM*
CCCOc1ccc(N2C(=O)CC(N3CCN(c4ccccc4F)CC3)C2=O)cc1 (configuration not stated),-34%,4%,nt,1%,13%,-16%
CN(C)S(=O)(=O)c1cc(NC(=O)CN2CCc3ccccc32)ccc1Cl,45µM*,-22%,0%,12%[46.1 µM],5%[46.1 µM],3%
CCc1ccc2[nH]c(=O)c(C3C(C#N)=C(N)Oc4c3ccc3cccnc43)cc2c1 (configuration not stated),?,11µM*,-3%,?,-17%,17%
Cc1cccc(NC(=O)c2ccc3nc(CCc4ccccc4)oc3c2)c1C,-4%,nt,8%,nt,-2%[46.1 µM],nt
O=C(CSc1ccnc(=O)[nH]1)NCc1ccc(F)cc1,?,nt,9%,nt,17%[46.1 µM],nt
COc1ccc(Cn2c(SCc3ccc(C)cc3)nc3cc(OC)c(OC)cc3c2=N)cc1Cl,1%,?,35µM*,2.8µM*,10µM*,29%
CN(C)CCCN(C(=O)c1ccc2c(c1)CCCC2)c1nc2c(F)cccc2s1,?,7.9µM*,-7%,-18%,?,10%
COc1ccc(Cn2c(CNC(=O)Cc3cccc([N+](=O)[O-])c3)nc3cccnc32)cc1,4%,nt,1%,nt,-15%[46.1 µM],nt
CN(C)CCn1nnnc1SCC1=C(C(=O)O)N2C(=O)[C@@H](NC(=O)Cc3csc(N)n3)[C@H]2SC1,32µM*,?,-13%,nt,nt,9%[18.4 µM]
O=C(CCS(=O)(=O)c1cccc2nonc12)Nc1ccc(F)cc1F,0%,nt,0%,nt,26%[46.1 µM],nt
CC(C)(C)c1ccc(OCC(=O)NCc2ccco2)c(Br)c1,10µM*,-22%,-5%,?,1%,?
CCOc1ccc(N(CC(=O)NCc2ccco2)S(=O)(=O)c2ccc(OC)c(OC)c2)cc1,32µM*,?,-13%,-12%,-18%,1%
C/C=C(/C)C(=O)O[C@@H]1c2c(ccc3ccc(=O)oc23)OC(C)(C)[C@@H]1OC(=O)/C(C)=C\C,-9%,22µM*,?,?,?,-1%
CCC(C)C1NC(=O)C2CCCN2C(=O)C(CC(C)C)OC(=O)CCNC(=O)C(C)N(C)C(=O)C(C(C)C)N(C)C1=O (configuration not stated),nt,?,-20%,2µM*,3.2µM*,-8%
CCOc1cc(CNCc2ccncc2)cc(Br)c1OCc1ccccc1F,-1%,7.9µM*,?,?,?,-12%
CN1C(=O)C2(c3ccccc31)N(C)CC(c1ccccn1)C21SC(=S)N(Cc2ccco2)C1=O (configuration not stated),10%,?,?,?,0%,-20%
